Source: ChEMBL document CHEMBL3988442, “University of Dundee, Small-Polar-MMV Screening Library” (2021)
The campaign covered roughly 48,000 compounds. About 13,000 (27%) showed an effect of 50% or more. The list shows a part of the results.

What follows are compounds tested on Wolbachia pipientis (assay: Anti-Wolbachia Cell-Based Screen). Conditions: 5 µM.
Assay type: functional
Set-up: scale not given: in the data most compounds retested in dose-response had high values

In order of falling “Percent Effect” value:
1. CC(=O)N(Cc1ncc(C)o1)C1CCN(Cc2ccccc2F)C1 (stereo unspecified)  139.2%
2. CN(CC(=O)N1CCCCC1c1nc(C(C)(C)C)cs1)C1CC1 (stereo unspecified)  131.5%
3. CN(CC(=O)N1CCCCC1c1nccs1)C1CC1 (stereo unspecified)  114.2%
4. CN1C(=O)CCCC12CCCN(C(=O)c1cccc(C(F)(F)F)c1)C2 (stereo unspecified)  112.4%
5. CC(C)n1c2ccccc2c2c1cc(C(=O)NC1CC1)n2C(=O)N(C)C  111.7%
6. CC(=O)N(Cc1ncc(C)o1)C1CCN(Cc2ccccc2C#N)C1 (stereo unspecified)  110%
7. CC(C)n1c2ccccc2c2c1cc(C(=O)N(C)C)n2C  109.8%
8. O=C(C1CCOC1)N1CCN(Cc2ccncc2)c2ncccc2C1 (stereo unspecified)  109.7%
9. Cc1ccc(N2CC[C@H]3C[C@H](C(=O)NCc4ccco4)O[C@H]3C2)nn1.O=C(O)C(F)(F)F  108.4%
10. CN1C(=O)CCCC12CCCN(C(=O)c1cc(F)cc(F)c1)C2 (stereo unspecified)  108.3%
11. O=C(NCc1ccco1)[C@H]1C[C@@H]2CCN(c3nncs3)C[C@H]2O1.O=C(O)C(F)(F)F  106%
12. O=C(NCc1ccco1)[C@H]1C[C@@H]2CCN(c3ncccn3)C[C@H]2O1.O=C(O)C(F)(F)F  105.1%
13. CC(C)c1noc(CCNC(=O)NCC2Cc3ccccc3O2)n1 (stereo unspecified)  104.8%
14. O=C(NCc1ccco1)[C@H]1C[C@@H]2CCN(c3cccc(F)c3)C[C@H]2O1.O=C(O)C(F)(F)F  104.2%
15. CN1C(=O)CCCC12CCCN(C(=O)c1ccc3c(c1)OCO3)C2 (stereo unspecified)  103.5%
16. CN1C(=O)CCCC12CCCN(C(=O)c1ccoc1)C2 (stereo unspecified)  102.5%
17. CC(=O)NCCNC(=O)NCC1Cc2ccccc2O1 (stereo unspecified)  101.6%
18. Cc1cc(C)cc(C(=O)N2CCCC3(CCCC(=O)N3C)C2)c1 (stereo unspecified)  101%
19. CC(C)c1noc(CCNC(=O)NCC2COc3ccccc3O2)n1 (stereo unspecified)  100.4%
20. O=C(NCC1CCOCC1)[C@H]1C[C@@H]2CCN(c3nncs3)C[C@@H]2O1.O=C(O)C(F)(F)F  99.44%
21. CC(C)n1c2ccccc2c2c1cc(C(=O)O)n2C(=O)N(C)C  98.97%
22. CC(C)n1c2ccccc2c2c1cc(C(=O)NCCO)n2C(=O)N(C)C  98.19%
23. O=C(NCCc1ccncc1)[C@H]1C[C@@H]2CCN(c3nncs3)C[C@H]2O1  96.02%
24. Cc1ccc(N2CC[C@H]3C[C@H](C(=O)NCc4ccco4)O[C@@H]3C2)cc1.O=C(O)C(F)(F)F  96.02%
25. CC(C)n1c2ccccc2c2c1cc(C(=O)N(C)C)n2S(C)(=O)=O  91.91%
26. COCCN(C)C[C@H]1C[C@H](CO)CN(C(=O)c2ccc(=O)n(C)c2)C1  90.72%
27. CC(C)n1c2ccccc2c2c1cc(C(=O)N(C)C)n2C(=O)N(C)C  90.72%
28. O=C(C1CCOC1)N1CCN(Cc2cccnc2)c2ncccc2C1 (stereo unspecified)  79.91%
29. COCCN(C)C[C@@H]1CN(C(=O)c2ccc(=O)n(C)c2)C[C@@H]1CO  59.39%
30. O=C(NCc1ccco1)[C@H]1C[C@@H]2CCN(c3ccncn3)C[C@@H]2O1.O=C(O)C(F)(F)F  48.28%
31. Cc1ncc(CC(=O)N2CCCC(COc3ccc(F)cc3)C2)c(=O)[nH]1 (stereo unspecified)  33.2%
32. CCc1nc(CN2CCCN(c3ncnc4ccccc34)CC2)no1  29.73%
33. CCN1CCN(CCCNC(=O)c2cc3ccc(C)cc3nc2C)CC1  26.08%
34. Cc1cnc(CN(C)C2CCN(Cc3ccccc3C#N)C2)o1 (stereo unspecified)  18.72%
35. O=C(Nc1cccnc1)[C@H]1C[C@@H]2CCN(c3nncs3)C[C@H]2O1.O=C(O)C(F)(F)F.O=C(O)C(F)(F)F  12.63%
36. CCN(CC)CCSc1nnc(N2CCN(c3ccc(F)cc3)CC2)s1  10.77%
37. CCC(C(=O)NC1(COC)CCCC1)n1cccn1 (stereo unspecified)  10.41%
38. c1cnn(CC2CCN(c3nc(C4CC4)nc4c3CCNCC4)CC2)c1  9.099%
39. CC(C)c1noc(CCC(=O)NCC2CCOC2)n1 (stereo unspecified)  7.119%
40. CC(C)c1noc(CCC(=O)NCC2CCS(=O)(=O)C2)n1 (stereo unspecified)  6.847%
41. Cc1cccc(C)c1NC(=O)CCNC(=O)c1ccoc1  6.824%
42. COCCN(Cc1ccccn1)C(=O)c1ccc(=O)n(C)c1  4.944%
43. CCN(C)C(=O)c1cc(-c2cn(C(C)C)cn2)n2ccccc12  4.681%
44. CS(=O)(=O)N1CCCC12CCCN(C(=O)c1cc(F)cc(F)c1)C2 (stereo unspecified)  3.882%
45. CCN(Cc1ccncc1)C(=O)c1cc(C)c(C)c(S(N)(=O)=O)c1  3.273%
46. CN1C[C@H]2CN(C(=O)c3ccc4c(c3)OCO4)CCN2C1=O  3.165%
47. COCCCSc1ccc(NC(=O)Nc2cn[nH]c2)cc1  3.134%
48. O=C1CCC2(CCCN(C(=O)c3ccoc3)C2)CN1CCc1c[nH]cn1 (stereo unspecified)  2.528%
49. O=C1CSc2ccccc2N1CC(=O)N1CCCCC1c1nccs1 (stereo unspecified)  2.391%
50. CC(C)NC(=O)CCNC(=O)c1c(Br)c2ccccc2n1C  2.193%
51. CN1C(=O)CCC12CCCN(C(=O)c1ccoc1)C2 (stereo unspecified)  1.769%
52. Cc1cc(S(=O)(=O)N2CC[C@@H](O)C2)c(Cl)cc1F  1.456%
53. CC(C)N1CCC(NC(=O)NCc2ccccc2)CC1  1.205%
54. Cc1oc(CNC(=O)Cc2cccc(OC(F)F)c2)cc1C(=O)O  1.075%
55. O=C(NCc1ccco1)[C@@H]1COC[C@H]2CN(c3ncc(F)cn3)C[C@H]21.O=C(O)C(F)(F)F  0.4075%
56. Cc1ccc(N2C[C@H]3OCC[C@H]3[C@H](C(=O)NCc3ccco3)C2)nn1  0.2496%
57. Cc1nn2c(N3CCC(C(N)=O)CC3)cc(-c3ccccc3)nc2c1C  0.08495%
58. CC(NC(=O)CCNC(=O)c1ccoc1)c1ccccc1 (stereo unspecified)  -1.423%
59. CC(=O)N(Cc1ncc(C)o1)C1CCN(Cc2cccc(C#N)c2)C1 (stereo unspecified)  -1.585%
60. CC(C)CCn1ccc(NC2CCSC2)n1 (stereo unspecified)  -1.669%
61. CC(=O)N(Cc1ncc(C)o1)C1CCN(Cc2ccncc2Cl)C1 (stereo unspecified)  -1.852%
62. CN(CC(C)(C)C)c1ccc(C(=O)NCCCc2ccccn2)cn1  -1.973%
63. COCC(C)N(C)C(=O)c1nc(S(C)(=O)=O)n2ccccc12 (stereo unspecified)  -2.923%
64. COc1ccnc(N2CCN(C(=O)c3csnn3)CC2)n1  -4.272%
65. COc1cccc(C(=O)N2C[C@@H](CN(C)CCO)[C@@H](CO)C2)c1C  -4.304%
66. CN(Cc1ccoc1)c1ccc(-c2nccn2C)nn1  -4.933%
67. Cc1cc(F)ccc1C(=O)N1C[C@@H]2COC[C@]2(CN(C)C)C1.O=C(O)C(F)(F)F  -5.19%
68. O=C(NCCc1nncn1C1CC1)C1SCCc2sccc21 (stereo unspecified)  -5.898%
69. Fc1ccc2[nH]c(CO[C@H]3CN(CC4CC4)C[C@H]3F)nc2c1  -6.025%
70. O=C(Cn1nnn(-c2cccs2)c1=O)N(CC1CCOC1)C1CC1 (stereo unspecified)  -6.322%
71. COCCNC(=O)[C@H]1C[C@@H]2CCN(c3nncs3)C[C@H]2O1.O=C(O)C(F)(F)F  -6.597%
72. CCN(CC)C1(Cc2cc(COC)on2)COC1  -6.864%
73. c1cnc(-c2nc(CNCCn3cccn3)cs2)nc1  -8.125%
74. Cc1cncc(C(=O)N2CCCC3(CCCN3S(C)(=O)=O)C2)c1 (stereo unspecified)  -8.185%
75. Cc1nc(C)n(C2CCCN(C(=O)c3sccc3C3CC3)C2)n1 (stereo unspecified)  -8.521%
76. CS(=O)(=O)N1CCCC12CCCN(C(=O)c1ccc3c(c1)OCO3)C2 (stereo unspecified)  -9.352%
77. O=C(C1CCOCC1)N1CCN(CC2CC2)c2ncccc2C1  -9.379%
78. O=C(NCC1(c2cccc(F)c2)CC1)N1CCC2(CCOC2)C1 (stereo unspecified)  -9.611%
79. CCCN(CC)C(=O)c1cc2c(c3ccccc3n2C)n1C(=O)N(C)C  -10.54%
80. Cc1cnc(C(=O)NCC2Cc3ccccc3O2)cn1 (stereo unspecified)  -10.72%
81. COCCCN1C(=O)CC[C@H]2CN(Cc3cc4ccccc4o3)CC[C@H]21  -11.4%
82. CC(C)(C(=O)NCC1CC1)c1ccccc1F  -12.8%
83. Cc1noc(CCCC(=O)NC(C)c2ccccn2)n1 (stereo unspecified)  -13.35%
84. CC(C)(C)c1csc(C2CCCCN2C(=O)CCn2cncn2)n1 (stereo unspecified)  -13.47%
85. CC(CNS(N)(=O)=O)c1ccc(F)c(F)c1 (stereo unspecified)  -14.37%
86. CC(C)c1noc(CCNC(=O)C2COc3ccccc3C2)n1 (stereo unspecified)  -14.38%
87. Cc1cn(CC(=O)NC2CCN(C(C)C)CC2)c2ccccc12  -15.19%
88. O=C(NC[C@H]1OC[C@@H](NCc2ccccc2)[C@@H]1O)Nc1ccc(F)cc1  -15.63%
89. Cc1noc(COCC(=O)N2CCCCC2c2nccs2)n1 (stereo unspecified)  -17.81%
90. CCC(C)(C)NC(=O)c1ccc(-c2ccco2)[nH]c1=O  -18%
91. CN(C)C1CCN(Cc2cnc(S(C)(=O)=O)n2CC2CCCCC2)C1 (stereo unspecified)  -18.29%
92. COCCN(Cc1cccs1)C(=O)c1ccc(=O)n(C)c1  -19.51%
93. CC(C)c1noc(CN(C)C(=O)C2COc3ccccc3C2)n1 (stereo unspecified)  -21.45%
94. CC(=O)c1ccc(C(=O)NCC2Cc3ccccc3O2)s1 (stereo unspecified)  -26.22%
95. O=C(NC(C(=O)Nc1cc[nH]n1)c1ccccc1)C1CCC1 (stereo unspecified)  -26.62%
96. CCCNC(=O)c1cc2c(c3ccccc3n2C)n1C(=O)N(C)C  -57.33%
